{"source": "the supplement of paper PMC3842684"}
{"test_system": "P. falciparum NF54-pfs16-GFP early (I-III) stage gametocytes", "assay": "relative % inhibition of viable gametocyte number; higher = more gametocytocidal", "conditions": "0.5 µM; stage: early (I-III) gametocyte; incubation 72 h", "in_short": "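In 384-well poly-D-lysine imaging plates, NF54 pfs16-GFP gametocytes (magnet-isolated, early I/IIa on day 2 or late on day 8; 10% parasitaemia, 0.1% haematocrit) received compound in duplicate at 5 or 0.5 µM. Plates stood 72 h at 37°C in 5% CO2 and 5% O2, then overnight with MitoTracker Red before confocal imaging, where elongated GFP objects with MitoTracker signal above cut-off counted as viable. Relative inhibition was calculated against vehicle and positive-control wells on the same plate.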", "units": {"relative % inhibition": "%"}}
{"smiles": "CCn1c2c(c(=N)c3c1CCC3)CCCC2", "relative % inhibition": -1.17}
{"smiles": "CCOc1ccc(C2N(C)c3ccccc3N2C)cc1", "relative % inhibition": 5}
{"smiles": "CC1CCN(Cc2c(O)ccc3cc(-c4nc5ccccc5s4)c(=O)oc23)CC1", "relative % inhibition": 2.97}
{"smiles": "COc1cccc(NC(=O)Cn2c(C)c(C#N)c3ccccc32)c1", "relative % inhibition": 17}
{"smiles": "CN(C)CCCNc1c2ccccc2nc2ccccc12", "relative % inhibition": 85.1}
{"smiles": "CCCCOc1ccc(C(=O)Nc2cc(C)on2)cc1", "relative % inhibition": 3}
{"smiles": "COc1ccc(C(C)=O)cc1N1C(=O)C2C(C1=O)C1(c3ccccc3)C(=O)C2(c2ccccc2)C(c2ccc(C)cc2)=C1c1ccc(C)cc1", "note": "(centres undefined)", "relative % inhibition": 52.9}
{"smiles": "CCOc1c(Cl)cc(CNCC(O)c2ccccc2)cc1OC", "note": "(centres undefined)", "relative % inhibition": -19.6}
{"smiles": "Oc1ccc(Cl)cc1CNc1nc2ccccc2[nH]1", "relative % inhibition": 16.5}
{"smiles": "O=C(Nc1ccc(CN2CCOCC2)cc1)c1ccc(-c2cc(Cl)ccc2Cl)o1", "relative % inhibition": -3.41}
{"smiles": "COc1cccc(-c2nn(C)c3sc(C(=O)NCCN4CCN(c5ccccc5F)CC4)cc23)c1", "relative % inhibition": 12.4}
{"smiles": "COc1ccc(C(=O)NC(c2ccc(Cl)cc2Cl)c2cc(Cl)c3cccnc3c2O)cc1", "note": "(centres undefined)", "relative % inhibition": 42.5}
{"smiles": "Cc1sc2ncnc(Sc3nc4ccccc4[nH]3)c2c1C", "relative % inhibition": 89.7}
{"smiles": "CCN(CC)c1ccc(NC(=O)c2cccs2)cc1", "relative % inhibition": -1.58}
{"smiles": "COc1ccc(Nc2cc(C)nc(NCc3ccccc3)n2)cc1", "relative % inhibition": -3.8}
{"smiles": "COc1cccc(C(=O)Nc2ccc(-c3nc4ccccc4[nH]3)cc2)c1", "relative % inhibition": 12.4}
{"smiles": "O=C(Nc1ccccc1O)c1ccc(-c2ccc(Cl)cc2Cl)o1", "relative % inhibition": 21.2}
{"smiles": "CC1=C(CC(=O)c2cccc([N+](=O)[O-])c2)C(=O)c2ccccc2C1=O", "relative % inhibition": 48}
{"smiles": "CCCCc1c(C)nc2c(OC)cccc2c1O", "relative % inhibition": 12.7}
{"smiles": "CCc1ccc(Nc2cc(C)c3ccc(O)cc3n2)cc1", "relative % inhibition": 1.9}
{"smiles": "COc1ccccc1C(=O)ON=C(N)Cc1cccc2ccccc12", "relative % inhibition": 13.9}
{"smiles": "COc1ccc(-c2nonc2NC(=O)c2cccc(Cl)c2)cc1OC", "relative % inhibition": 31.7}
{"smiles": "Cc1ccc(-c2nc3ccccc3o2)cc1NCc1cc(Cc2ccccc2)ccc1O", "relative % inhibition": 9.8}
{"smiles": "CN(C)c1ccc(C=Cc2nc(=O)c3ccccc3o2)cc1", "relative % inhibition": -10.1}
{"smiles": "Cc1cc(C)c2c(c1)OCN(Cc1ccccc1Cl)C2", "relative % inhibition": 59.9}
{"smiles": "O=C(Nc1ccc(N2CCCCC2)c(Cl)c1)c1ccc(Br)o1", "relative % inhibition": 5.95}
{"smiles": "COc1ccc(OC)c(C2C3=C(CC(C)(C)CC3=O)N(c3ccc(Cl)c(Cl)c3)C3=C2C(=O)CC(C)(C)C3)c1", "relative % inhibition": 13.6}
{"smiles": "Cc1sc(NC(=O)c2ccccc2)c(C(c2cccs2)N2CCN(c3ccccc3)CC2)c1C", "note": "(centres undefined)", "relative % inhibition": 17.7}
{"smiles": "CC(O)(c1ccc(Cl)cc1)C(CN1CCCCC1)c1ccccc1", "note": "(centres undefined)", "relative % inhibition": 20}
{"smiles": "O=C(Nc1ccc(F)c(Cl)c1)Nc1ccc(Cl)c(Cl)c1", "relative % inhibition": 6.15}
{"smiles": "CCCCCCc1cc2cc(-c3nc4ccccc4[nH]3)c(=Nc3ccccc3C)oc2cc1O", "relative % inhibition": 60.1}
{"smiles": "CN(C)CCNc1cc(-c2ccccc2)nc2ccccc12", "relative % inhibition": -7.32}
{"smiles": "COc1cc2c(cc1OC)C1=NNC(=O)C1=NC(C)(C)C2", "relative % inhibition": 71.5}
{"smiles": "Cc1cc(NC(=O)C2c3ccccc3C(=O)N(CC(C)C)C2c2cccs2)no1", "note": "(centres undefined)", "relative % inhibition": 37.5}
{"smiles": "CCN1CCN(c2cc(C)c3cc(NC(=O)c4ccc(OC)c(OC)c4)ccc3n2)CC1", "relative % inhibition": 11.4}
{"smiles": "CC(C)c1ccc(CNCC(O)c2ccccc2)cc1", "note": "(centres undefined)", "relative % inhibition": 5.28}
{"smiles": "Cn1c(C(=O)c2cccc3ccccc23)nc2ccccc21", "relative % inhibition": 3.04}
{"smiles": "O=c1nc(C=Cc2ccc(Cl)cc2)oc2ccccc12", "relative % inhibition": 10.5}
{"smiles": "Oc1ccccc1CN1CCN(C(c2ccccc2)c2ccccc2)CC1", "relative % inhibition": 13.3}
